# High-throughput results: PubChem BioAssay, National Center for Advancing Translational Sciences (NCATS)
# This is a sample that favours compounds with a hit; in the whole collection about 10% have one here.
# G9a block – G9a (human) methyltransferase inhibition | Q96KQ7 | AID 504332 | 8.8% of 350,000 active | G9a H3K9 monomethylation, AlphaScreen, 2 h | Potency, µM (titrated, usually from 102 µM), inactives show at the top dose activity, negative = inhibition, hits mostly inhibitors; note: % is set by controls: 0 for no effect and ±100 for the full control effect; nearly all actives have a fitted effect of over 75% in size
# Target sequence (Q96KQ7 913-1193 limits assumed): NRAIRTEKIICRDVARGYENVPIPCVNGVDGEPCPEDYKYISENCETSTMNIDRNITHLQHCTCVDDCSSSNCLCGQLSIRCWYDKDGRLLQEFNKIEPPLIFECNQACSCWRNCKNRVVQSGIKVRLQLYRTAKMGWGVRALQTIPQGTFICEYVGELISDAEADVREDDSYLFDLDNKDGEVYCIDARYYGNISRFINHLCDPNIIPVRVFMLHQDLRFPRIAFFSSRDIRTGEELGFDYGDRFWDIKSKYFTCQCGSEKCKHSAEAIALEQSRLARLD
#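 AlphaScreen detection with an anti-monomethyl H3K9 antibody quantified product after a 2 h room-temperature reaction containing 500 nM biotinylated H3K9 peptide, 20 µM SAM and 20 nM enzyme, which had been preincubated 15 min with compound.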
# BAZ2B block – inhibitors of human BAZ2B bromodomain. AlphaScreen BAZ2B-H3K14Ac peptide displacement. Potency, µM (top dose mostly 114 µM), for inactives: at the top dose activity change, negative = inhibition, actives largely listed as inhibitors. 4.4% of 360,000 active; note: % is set by controls: 0 for no effect and ±100 for the full control effect; nearly all actives have a fitted effect of over 60% in size
#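 AlphaScreen displacement of biotin-H3(5-23)K14Ac peptide (50 nM final) from BAZ2B (50 nM final) in PBS pH 7.4, 0.01% Tween-20; complex preformed 30 min RT, then compounds (top 110 uM) 30 min RT, beads 20 min dark.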
# L3MBTL1 block – inhibitors of human L3MBTL1 | AlphaScreen L3MBTL1–H3K9me1 peptide binding | Potency, µM (highest dose often 57.1 µM), for inactives: top-dose activity, negative = inhibition, most hits filed as inhibitors | 0.66% of 230,000 active | AID 485360; note: % is set by controls: 0 for no effect and ±100 for the full control effect; nearly all actives have a fitted effect of over 60% in size
#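 Read-out is AlphaScreen signal from streptavidin donor and nickel chelate acceptor beads (10 ug/mL final each) bridging L3MBTL1 (50 nM) and biotinylated K9-monomethylated H3(1-15) peptide (75 nM), after 30 min compound exposure at room temperature.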
# JMJD2A Tudor – inhibitors of human JMJD2A Tudor domain; O75164; 4.4% of 390,000 active; Potency, µM (highest dose often 114 µM), for inactives: top-dose activity change, negative = inhibition, actives largely listed as inhibitors; AlphaScreen JMJD2A-Tudor / H3K4me3 peptide binding; AID 504339; note: % is set by controls: 0 for no effect and ±100 for the full control effect; nearly all actives have a fitted effect of over 50% in size
# HP1b chromo inh – blocks HP1-beta chromodomain binding to methylated histone tails. 0.56% of 390,000 active. AlphaScreen HP1-beta / biotin-H3K9me3 peptide binding. Potency, µM (series often up to 114 µM), inactives show top-dose activity change, negative = inhibition, actives largely listed as inhibitors; note: nearly all actives have a fitted effect of over 70% in size
# Target sequence (P83916 whole entry, looked up): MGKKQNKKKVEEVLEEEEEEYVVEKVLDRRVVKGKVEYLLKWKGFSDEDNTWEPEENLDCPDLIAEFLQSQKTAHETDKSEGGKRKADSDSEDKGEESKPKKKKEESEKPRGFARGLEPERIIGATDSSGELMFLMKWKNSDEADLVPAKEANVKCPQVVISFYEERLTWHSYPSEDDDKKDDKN
#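 HP1-beta protein (50 nM final) preincubated 30 min at room temperature with biotinylated H3(1-18)K9me3 peptide (50 nM) in PBS pH 7.4, 0.01% Tween-20, then compound added for 30 min. AlphaScreen streptavidin donor/nickel chelate acceptor beads (10 ug/mL final), 30 min dark, luminescence read.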
# GLS inh – glutaminase GLS (human) inhibition; 0.21% of 410,000 active; Potency, µM (doses to about 45.5 µM), without a hit: at the highest dose activity change, negative = inhibition, most hits filed as inhibitors; GLS enzymatic activity, qHTS titration; O94925; note: % is set by controls: 0 for no effect and ±100 for the full control effect
#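 hKGA; 45 mM KH2PO4 pH 8.2 + 0.02% Tween-20; cpd via pin tool; 1 mM Gln soln; GluOx/HRP/Amplex Red; RT 30 min; fluor. t0 & final.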
# * hit, by the source's call; ? = inconclusive; nt = not tested or not shown; [ ] = remark or other dose. Calls come from the whole dose curve; as a rule, active = well fitted curve in the direction sought with a large enough effect; inconclusive = small, poorly fitted or top-dose-only effect, or another doubt; inactive = no such curve, though single readings can be large; an effect the other way counts as inactive or inconclusive. Potency is the fitted concentration of half-maximal effect.
SMILES,G9a block,BAZ2B block,L3MBTL1 block,JMJD2A Tudor,HP1b chromo inh,GLS inh
Cc1cccc(NC(=O)C2CCN(S(=O)(=O)c3ccc(F)cc3)CC2)c1C,-32%[59 µM],-1%,nt,-7%,0%,2%
COc1cccc(NCc2ccc([N+](=O)[O-])s2)c1,13µM*,?,-2%,?,?,16%
CC(=O)Nc1ccc(OCC(=O)N2CCC(Cc3ccccc3)CC2)cc1,2%,-16%,nt,-12%,6%,1%
Cc1cc(C(=O)N/N=C/c2cccc([N+](=O)[O-])c2O)n[nH]1,23%[59 µM],32µM*,?,50µM*,31%,-11%
CCC1Sc2ccc(S(=O)(=O)CCC(=O)Nc3ccc(C(=O)OC)cc3)cc2NC1=O (configuration not stated),11%[59 µM],?,nt,20µM*,?,4%
CCN(CC)C(=O)CSc1nnc(-c2ccccc2)o1,79µM*,12%,nt,-4%,26%,2%
Cc1cn(-c2cc(NC(=O)c3ccc(C)c(NC(=O)c4cccc(-c5cn[nH]c(=O)c5)c4)c3)cc(C(F)(F)F)c2)cn1,14µM*,-38%,2%,?,21%,-1%
O=[N+]([O-])c1ccc(CSc2ncnc3c2ncn3[C@@H]2O[C@H](CO)[C@H](O)[C@H]2O)cc1,19%[12.7 µM],nt,nt,nt,nt,nt
Cc1ccccc1NC(=O)c1ccc(F)c(S(=O)(=O)N(C)C2CCCCC2)c1,7%[59 µM],-3%,nt,-16%,25%,4%
CC1=CC(C)(C)Nc2ccc(OC(=O)CN3C(=O)c4cccc5cccc(c45)C3=O)cc21,8.9µM*,50µM*,?,?,-21%,-1%
O=C(COc1ccc(Cl)cc1Cl)Nc1ccc(C(=O)OC2CCCCC2)cc1,41%[59 µM],8%,nt,-4%,32%,2%
CCn1c(=O)c2cc(C(=O)NCCCN3CCN(C)CC3)sc2c2ccccc21,-45%[59 µM],-8%,nt,-9%,23%,-2%
C[n+]1ccc(/C=C/c2c[nH]c3ccc(F)cc23)cc1,?,-3%,nt,14%,57%,-1%
Cc1c2cnn(-c3ccccc3)c(=O)c2c(C)n1CC(=O)NCc1ccccc1,-3%[59 µM],?,nt,-23%,-6%,-6%
Cc1ccc(N(CCC#N)C(=O)COC(=O)C2=COCCO2)cc1,40µM*,11%,3%,-8%,-1%,5%
Clc1ccccc1Cn1c(/C=C/c2ccco2)nc2ccccc21,10µM*,?,-11%,?,?,-2%
O=C1NC2(NN1c1ccccc1)C1CC3CC(C1)CC2C3 (configuration not stated),?,13%,nt,2%,23%,3%
Cn1c(Oc2ccccc2)nc2c1c(=O)n(Cc1ccc(Cl)cc1Cl)c(=O)n2C,0%[59 µM],-27%,nt,-28%,18%,11µM*
COc1cc(-c2nc3nc[nH]n3c2Nc2ccc(C(C)C)cc2)ccc1O,8.9µM*,-39%,nt,?,?,?
CCOC(=O)c1sc(NC(=O)C2CCCO2)c(C(=O)OCC)c1C (configuration not stated),-32%[12.7 µM],56µM*,nt,nt,nt,nt
CCCCCC(=O)NNC(=S)NC(=O)c1ccccc1[N+](=O)[O-],-42%,-29%,-1%,-13%,21%,12%
O=C1C2CCCN2C(c2ccc(F)cc2)N1c1nccs1 (configuration not stated),-31%[12.7 µM],?,1%,20µM*,19%,11%
CN(C)C(=O)c1ccc(-c2ccc3ncnc(N4CCOCC4)c3c2)cc1,-19%[0.501 µM],nt,nt,nt,nt,nt
COc1cc(-c2nc(S(=O)(=O)c3ccc(C)cc3)c(N(C)C)o2)cc(OC)c1OC,3.5µM*,?,1%,?,-17%,1%
Nc1ccc(O)c2c1C(=O)c1ccccc1C2=O,7.1µM*,4µM*,?,5.6µM*,?,7.9µM*
Cc1cccc(N2CCN(C(=O)c3oc(=O)c4ccccc4c3-c3ccccc3)CC2C)c1 (configuration not stated),-33%[59 µM],nt,nt,-28%,7%,0%
Cc1csc(=O)n1CCC(=O)OCC(=O)Nc1ncc(Cl)cc1Cl,45µM*,?,-12%,-19%,-20%,-6%
